# Bioassay records: PubChem BioAssay, National Center for Advancing Translational Sciences (NCATS)
# Abeta rescue: A-beta toxicity reversal in yeast; yeast expressing A-beta42, growth rescue, OD600, 48 h; response scale: 0% DMSO, 100% iron-clioquinol control; Potency, µM (doses to about 46.1 µM), most hits filed as activators; 410,000 tested, 0.063% active; also: nearly all actives have a fitted effect of over 55% in size
#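 Yeast A-beta toxicity model in growth medium with pinned compounds, 48 h at 30 C; growth read as absorbance at 600 nm. Normalized to FeCl3/clioquinol equimolar mix (positive) and DMSO (negative).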
# Mito fusion yeast: blocks mitochondrial division or promotes mitochondrial fusion | 320,000 tested, 0.23% active | S. cerevisiae fusion-defective mutant growth rescue, CellTiterGlo 48 h | AID 485298 | Potency, µM (series often up to 46.1 µM), inactives show top-dose growth rescue (activation), actives largely listed as activators; also: % of control where 0% means no effect; nearly all actives have a fitted effect of over 45% in size
#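 Temperature-sensitive fusion-defective S. cerevisiae (e.g. fzo1-1, mgm1-5) were grown with compound in YPEG medium (3% ethanol, 3% glycerol) for 48 hours at 37C. Growth rescue was measured as viability by CellTiterGlo luminescence after 10 minutes at ambient.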
# TDP43 rescue: rescues yeast growth from TDP-43 toxicity | TDP-43 expressing yeast growth rescue, BacTiter-Glo, 24 h | AID 652104 | Potency, µM (top dose mostly 46.1 µM), for the others: at the highest dose growth rescue (activation), usual class: activators | 410,000 tested, 1.8% active; also: % of control where 0% means no effect; nearly all actives have a fitted effect of over 50% in size
#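 Cell-based yeast growth screen: TDP-43 expression induced in galactose, inoculum OD600=0.02 after raffinose pregrowth to mid-log. Read-out BacTiter-Glo luminescence at 24 hr, 30 deg C; inhibition of toxicity seen as signal increase.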
# FUS yeast rescue: suppressors of FUS proteinopathy in yeast | S. cerevisiae FUS-expressing, growth rescue, OD600, 24 h | 390,000 tested, 0.24% active | AID 1347120 | Potency, µM (top dose mostly 76.6 µM), usual class: activators;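 also: plate controls were DMSO vehicle for no effect and reference control for full effect; nearly all actives have a fitted effect of over 55% in size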
#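 Yeast expressing FUS under galactose induction, OD 0.005 in 2% galactose medium; compounds in a dilution series, 24 h at 30C. Growth rescue by absorbance at 600 nm; CP55940 positive control, DMSO negative.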
# aSyn rescue: rescues yeast growth from alpha-synuclein toxicity. Yeast expressing alpha-synuclein, growth rescue, BacTiter-Glo, 24 h. Potency, µM (series often up to 46.1 µM), inactives show at the top dose growth rescue (activation), most hits filed as activators. 370,000 tested, 0.14% active. AID 652106; also: % of control where 0% means no effect; nearly all actives have a fitted effect of over 65% in size
#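 Rescue of yeast growth: cells expressing toxic alpha-synuclein, induced in galactose at OD600 0.02, incubated with compound 24 h at 30 C. ATP luminescence quantified growth; inhibitors of toxicity appear as activators.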
# The depositor's hits bear a star; i = inactive; ? = inconclusive; / = no result given; [ ] = remark or other dose. Hits are enriched below; roughly 2.2% of the tested compounds scored in any of these assays. Calls follow the shape of the dose curve; as a rule, active = well fitted curve in the direction sought with a large enough effect; inconclusive = small, poorly fitted or top-dose-only effect, or another doubt; inactive = no such curve, though single readings can be large; an effect the other way counts as inactive or inconclusive. Potency is read from the fitted curve at half-maximal effect.
SMILES,Abeta rescue,Mito fusion yeast,TDP43 rescue,FUS yeast rescue,aSyn rescue
Cc1nc2c(C(=O)NCc3ccco3)cnn2c(C)c1Cc1ccc(F)cc1Cl,i,-1%,-15%,i,0%
Cn1c(=O)c2c(SCC(=O)Nc3ccc(F)cc3F)nc(C3CCCC3)nc2n(C)c1=O,i,/,2%,i,/
Cc1ccc(S(=O)(=O)Nc2cc(C(=O)O)ccc2N2CCC(C)CC2)cc1C,/,/,/,i,/
CCOC(=O)c1c(C)oc2nc(C)nc(N3CCN(c4ccccc4F)CC3)c12,i,/,?,i,/
CCCS(=O)(=O)c1nnnn1-c1cccc(OC)c1,i,-26%,11µM*,i,-4%
CCc1ccc(NC(=O)Cn2c(=O)n(Cc3ccco3)c(=O)c3cccnc32)cc1,i,/,-6%,i,/
CCOCCc1nn2c(=O)cc(COC(=O)c3ccccc3NC(=O)c3ccc(C)cc3)nc2s1,i,/,25%,i,/
Clc1ccc2[nH]c(-c3ccccc3)cc2c1,?,-2%,11µM*,i,-16%
Cc1nnc2sc(-c3csc4c3CCCC4)nn12,i,12%,13µM*,?,-3%
COc1cc(/C=N/Nc2nc(Nc3ccccc3)nc(N3CCOCC3)n2)ccc1OC(=O)c1ccco1,i,3%,20µM*,?,14%
O=C(c1ccccc1Br)N(Cc1ccco1)Cc1ccco1,i,/,-11%,i,/
COc1cc(C(=O)N2CCC(c3nc4ccccc4o3)CC2)cc(OC)c1OC,i,/,0%,i,/
Cc1ccc(N2CC(c3nnc(Cc4ccc(Cl)cc4)o3)CC2=O)cc1 (stereo not given),i,/,?,i,/
Nc1nonc1-n1nnc(C(=O)N/N=C/c2cc(Br)ccc2O)c1CNc1ccccc1,i,-6%,1%,i,-4%
COc1ccc(-n2c(/C=C(\C)O)nc(=O)c3c(C)cc(C)nc32)cc1,i,20µM*,-21%,i,-14%
Cn1cccc1C(=O)N1CCN(S(=O)(=O)c2ccccc2F)CC1,/,/,/,i,/
CCc1ccc(S(=O)(=O)Nc2cccc(-c3ccc(OC)nn3)c2)s1,i,/,18µM*,?,/
CCCCCCCCN1CCS(=O)(=O)N(Cc2ccc(C(F)(F)F)cc2)C(C(=O)OC)C1 (stereo not given),/,/,/,i,/
NC(=O)C(OC(=O)CNC(=O)C1CCCCC1)c1ccccc1 (stereo not given),/,/,/,/,-3%
COc1ccc(-c2cn3nc(SCC(=O)Nc4ccccc4F)ccc3n2)cc1,i,/,0%[9.22 µM],i,/
CSc1ccc(-c2cc3c(c4c2ccn4C)C2CCC3C2)cc1 (stereo not given),i,/,0%,i,3%
O=C1C=C(c2ccccc2)CC(/C=C/c2ccccc2)C1 (stereo not given),i,16µM*,?,/,12%
Cc1ccc(F)c([C@H]2[C@@H]3C=CCC[C@@]3(C)C(=O)N2Cc2ccccc2)c1,i,-54%,5%,i,-7%
Cc1cccc(C(=O)OC(C)C(=O)N2CCc3ccccc3C2)c1C (stereo not given),i,27%,18µM*,/,6%
O=C(Nc1ccc(F)c(Cl)c1)c1cc(C2CCCN(C(=O)C3CC3)C2)on1 (stereo not given),i,/,25µM*,i,-8%
CCc1cc2c(N3CCN(c4ccccc4)CC3)ncnc2s1,i,7%,13µM*,i,12%
COC(=O)C1=NN(C(=O)c2ccccc2)C(O)(c2ccc([N+](=O)[O-])cc2)C1 (stereo not given),i,0%,-17%,i,1%
COc1ccc(Nc2oc(COc3ccc(C)cc3)nc2C#N)cc1,i,12%,22µM*,i,/
